This is an account of results in the supplement of paper PMC8047044.

Molecules are shown by their SMILES. Structures can show the parent of a compound that is named as a salt.

In this assay the test system is Neuro-2a. The assay is described as follows: neurite formation score, plate-normalized to DMSO control mean 5.04 (score (0-8 scale)); higher = more or longer neurites. As to conditions: 0.1 µM. Here is the method:
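Neuro-2a mouse neuroblastoma cells in PLL-coated 96-well plates were pre-treated for 1 h in DMEM(+) with each kinase inhibitor at 0.1 µM, then switched to serum-free DMEM(-) with inhibitor to induce neurite outgrowth and fixed about 2-3 h later. Three blinded observers scored neurite formation from 0 (no neurites) to 8 (long neurites on almost all cells).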
For `S=C(NCc1ccc2c(c1)OCO2)N1CCN(c2ncnc3c2oc2ccccc23)CC1` [Amuvatinib (MP-470, HPK 56)], the neurite formation score was 4.92.
In the case of `CNC(=O)c1cc(Oc2ccc(NC(=O)Nc3ccc(Cl)c(C(F)(F)F)c3)cc2)ccn1` [Sorafenib] it was 4.71; in that of `Cc1ccccc1CN1C2=NCCN2C(=O)C2=C1CCN(Cc1ccccc1)C2`, 4.25; in that of `O=c1cc(-c2ccccc2)oc2c(O)c(O)ccc12` [7,8-Dihydroxyflavone], 5.08.
`CN(C)S(=O)(=O)c1ccc2c(c1)/C(=C/c1cc3c([nH]1)CCCC3)C(=O)N2` displayed a neurite formation score of 4.75.
The compound `Cc1ncc(CCCN(C)C)cc1Nc1ncc2c(n1)-c1ccc(C(F)(F)F)cc1NC(=S)C2` registered a neurite formation score of 4.92.
`COc1ncc(-c2ccc3nccc(-c4ccnnc4)c3c2)cc1NS(=O)(=O)c1ccc(F)cc1F` returned a neurite formation score of 4.92.
In the case of `O=C1NC(=O)/C(=C\c2ccc3nccnc3c2)S1` it was 5.09.
In turn, `O=C(Nc1ccc2[nH]nc(-c3ccncc3)c2c1)[C@@H]1CCN(CC(=O)N2CCN(c3ccc(-c4ncccn4)cc3)CC2)C1` gave a neurite formation score of 5.09.
Compound `O=C1NC(=O)C(c2ccccc2[N+](=O)[O-])=C1Nc1ccc(O)c(Cl)c1` returned a neurite formation score of 5.21.
In turn, `CCOc1cc(C(=O)N2CCC(N3CCN(C)CC3)CC2)ccc1Nc1ncc2c(n1)N(C1CCCC1)c1ccccc1C(=O)N2C` had a neurite formation score of 4.25.
In the case of `N=C(N)NCCC(=O)O` [3-Guanidinopropionic Acid] it was 4.75; in that of `Cc1nc(NC(=O)N2CCC[C@H]2C(N)=O)sc1-c1csc(C(C)(C)C)n1`, 5.21; in that of `c1nc2c(NC3CCCCC3)nc(Nc3ccc(N4CCOCC4)cc3)nc2[nH]1` [Reversine], 4.92.
Turning to `O=C(c1ccc(/C=C/c2n[nH]c3ccccc23)cc1)N1CCNCC1`, the neurite formation score worked out at 1.92.
`CCS(=O)(=O)N1CC(CC#N)(n2cc(-c3ncnc4[nH]ccc34)cn2)C1` displayed a neurite formation score of 4.58.
In the case of `O=C1NCCc2[nH]c(-c3ccncc3)cc21` it was 5.92.
On to `COc1cc(OC)c(/C=C/S(=O)(=O)Cc2ccc(OC)c(NCC(=O)O)c2)c(OC)c1`, for which the neurite formation score turned out to be 3.04.
In the case of `NC1(c2ccc(-c3nc4ccn5c(=O)[nH]nc5c4cc3-c3ccccc3)cc2)CCC1` [MK-2206 dihydrochloride] it was 4.71; in that of `CN([C@@H](Cc1ccc(OS(=O)(=O)c2cccc3cnccc23)cc1)C(=O)N1CCN(c2ccccc2)CC1)S(=O)(=O)c1cccc2cnccc12`, 4.54.
In the case of `COc1cc2c(Oc3ccc(NC(=O)C4(C(=O)Nc5ccc(F)cc5)CC4)cc3F)ccnc2cc1OCCCN1CCOCC1` it was 3.38; in that of `CC(C)n1nc(-c2cc3cc(O)ccc3[nH]2)c2c(N)ncnc21`, 4.76.
Turning to `Fc1cc(-c2cccc3ncc(-c4cnn(C5CCNCC5)c4)nc23)cc(F)c1CN1CCOCC1`, the neurite formation score was 4.09.
In the case of `CO[C@H]1C[C@@H]2CC[C@@H](C)[C@@](O)(O2)C(=O)C(=O)N2CCCC[C@H]2C(=O)O[C@H]([C@H](C)C[C@@H]2CC[C@@H](OC(=O)C(C)(CO)CO)[C@H](OC)C2)CC(=O)[C@H](C)/C=C(\C)[C@@H](O)[C@@H](OC)C(=O)[C@H](C)C[C@H](C)/C=C/C=C/C=C/1C` [Temsirolimus] it was 4.21; in that of `O=C(c1ccc(F)c(F)c1Nc1ccc(I)cc1F)N1CC(O)([C@@H]2CCCCN2)C1` [Cobimetinib], 4.71.
Take `CCN1CCN(c2ccc(Nc3cc(N(C)C(=O)Nc4c(Cl)c(OC)cc(OC)c4Cl)ncn3)cc2)CC1`: the neurite formation score stood at 4.09.
In turn, `CC(C)NC[C@@H](C(=O)N1CCN(c2ncnc3c2[C@H](C)C[C@H]3O)CC1)c1ccc(Cl)cc1` gave a neurite formation score of 5.04.
Under `COc1cc(F)c(F)c(Nc2ccc(I)cc2F)c1NS(=O)(=O)C1(C[C@H](O)CO)CC1` [Refametinib] stands 3.42; under `Cn1cnc(=N)c2[nH]cnc21` [3-Methyladenine], 4.88; under `CC[C@@H]1C(=O)N(C)c2cnc(Nc3ccc(C(=O)N[C@H]4CC[C@H](N5CCN(CC6CC6)CC5)CC4)cc3OC)nc2N1C(C)C` [BI6727 (Volasertib)], 4.25.
Turning to `N#CC(=C(/N)Sc1ccccc1N)/C(C#N)=C(\N)Sc1ccccc1N`, the neurite formation score is 5.71.
In the case of `O=C(O)[C@]1(Cc2cccc(Nc3nccs3)n2)CC[C@@H](Oc2cccc(Cl)c2F)CC1` it was 3.92.
Under `CN(C)C/C=C/C(=O)Nc1cc2c(Nc3ccc(F)c(Cl)c3)ncnc2cc1O[C@H]1CCOC1` [Afatinib dimaleate] stands 4.38; under `O=C1NC(=O)/C(=C/c2cccc(C(F)(F)F)c2)S1`, 4.92.
`CC(C)[C@H](CO)Nc1nc(Nc2cccc(Cl)c2)c2ncn(C(C)C)c2n1` [Purvalanol A] came in with a neurite formation score of 5.08.
Under `CN1CCN(c2ccc(Nc3cc(-c4cccc(-n5ccc6cc(C7CC7)cc(F)c6c5=O)c4CO)cn(C)c3=O)nc2)CC1` stands 4.58.
Under `O=C(Nc1c[nH]nc1-c1nc2ccc(CN3CCOCC3)cc2[nH]1)NC1CC1` stands 5.92.
